This is an account of results in the supplement of paper PMC3334620.

In all, about 33,000 sequences were measured (“E-score (-0.5 to 0.5)”: median about -0.011, highest 2% from about 0.28 on). The list comes from a sample in which the highest values are over-represented; it also holds similar and randomly drawn sequences.

The target in this assay is T1, Gcr1 (UniProt P07261).
T1 sequence: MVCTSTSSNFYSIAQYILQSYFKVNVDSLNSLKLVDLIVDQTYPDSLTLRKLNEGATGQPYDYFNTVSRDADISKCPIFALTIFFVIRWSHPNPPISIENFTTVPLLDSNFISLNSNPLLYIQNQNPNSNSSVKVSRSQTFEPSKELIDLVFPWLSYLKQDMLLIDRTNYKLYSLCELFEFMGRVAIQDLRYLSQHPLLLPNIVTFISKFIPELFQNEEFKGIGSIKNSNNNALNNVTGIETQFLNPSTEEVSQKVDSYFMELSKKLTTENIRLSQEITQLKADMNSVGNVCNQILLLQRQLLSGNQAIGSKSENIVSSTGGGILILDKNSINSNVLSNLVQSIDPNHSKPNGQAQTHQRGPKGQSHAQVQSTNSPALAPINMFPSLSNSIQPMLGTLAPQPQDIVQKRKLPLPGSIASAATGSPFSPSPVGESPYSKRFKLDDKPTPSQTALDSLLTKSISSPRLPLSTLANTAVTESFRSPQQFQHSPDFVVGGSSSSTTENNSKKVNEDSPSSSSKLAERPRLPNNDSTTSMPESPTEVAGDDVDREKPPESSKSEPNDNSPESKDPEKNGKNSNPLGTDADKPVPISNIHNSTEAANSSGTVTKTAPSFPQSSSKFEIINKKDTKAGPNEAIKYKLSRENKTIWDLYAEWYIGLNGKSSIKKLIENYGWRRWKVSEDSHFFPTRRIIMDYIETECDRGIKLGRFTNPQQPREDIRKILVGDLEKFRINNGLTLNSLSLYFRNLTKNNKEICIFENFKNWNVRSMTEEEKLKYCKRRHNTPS
The assay can be described thus: PBM E-score (8-mer binding enrichment) (E-score (-0.5 to 0.5)); higher = stronger / more preferred TF binding. To be noted: protein concentration: 100 nM; construct: GST-full length. As to the method: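 Universal 'all 10-mer' protein binding microarrays (Agilent AMADID 015681) probed with GST-tagged S. cerevisiae TFs (full-length or DBD) made by in vitro transcription/translation (PURExpress), about 100-200 nM. Bound TF was detected with fluorescent anti-GST. Each ungapped 8-mer (which stands for itself and its reverse complement) is scored by the PBM enrichment score (E-score), a modified Wilcoxon-Mann-Whitney statistic from -0.5 to +0.5, computed with the Universal PBM Analysis Suite. Scale: above 0.35 generally sequence-specific binding.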
Take ACTTCCCA: the “PBM E-score” value is 0.0658.

As to ACGCATCT, the “PBM E-score” value was 0.151.

With GATACGCA, the “PBM E-score” value came out at 0.247.

Turning to ATTTAGGG, the “PBM E-score” value is 0.196.

For AGGCGTCA, the “PBM E-score” value was -0.194.

As to CCAGCCAC, the “PBM E-score” value was 0.0313.

Turning to AATAGCCG, the “PBM E-score” value was -0.0191.

Turning to GTGATCCA, the “PBM E-score” value came out at -0.0936.

With AAGAGGGG, the “PBM E-score” value turned out to be 0.0114.

In the case of AGGCTCAA, the “PBM E-score” value was determined as -0.283.

For CGGCGCCG, the “PBM E-score” value is 0.113.

In the case of CGCCTGCA, the “PBM E-score” value is -0.117.

Turning to CCCATAGC, the “PBM E-score” value amounted to -0.16.

On to ACGGCACC, for which the “PBM E-score” value was 0.142.

TAGGCGCA: the “PBM E-score” value turned out to be 0.225.

As for CATGCTAC, the “PBM E-score” value is -0.123.

Take CGCGAACA: the “PBM E-score” value turned out to be -0.00841.

As for CCACTAAG, the “PBM E-score” value amounted to 0.374.

For AGTAGCAT, the “PBM E-score” value is -0.0355.

For GCATCTAA, the “PBM E-score” value came to 0.303.

Turning to ACAGACAT, the “PBM E-score” value was -0.144.

As to ACTTCCTA, the “PBM E-score” value was 0.245.

As for CAAGAAGA, the “PBM E-score” value was 0.354.

On to TAAAGGTA, for which the “PBM E-score” value was -0.0155.

On to AGGTAGCC, for which the “PBM E-score” value was 0.238.

For AGCTAATA, the “PBM E-score” value was 0.0193.

With AGCCATGC, the “PBM E-score” value is -0.346.

With GGCGCCTA, the “PBM E-score” value was determined as 0.385.

As to GAGTGATA, the “PBM E-score” value was found to be -0.122.

For CGGGACCG, the “PBM E-score” value is -0.00477.

Consider GGCGGGAA, for which the “PBM E-score” value is 0.0372.

Take AAAAATTC: the “PBM E-score” value turned out to be 0.0187.

For the sequence ACTGTAGA, the “PBM E-score” value was -0.079.

Take ACGGGGGC: the “PBM E-score” value came to -0.08.

Regarding AAGCATCG, the “PBM E-score” value was determined as 0.0291.

For the sequence AATGGACG, the “PBM E-score” value is 0.143.

As to CCAGCGTC, the “PBM E-score” value was determined as 0.314.

In the case of AGAATCCC, the “PBM E-score” value is 0.321.

Consider CTGGTCAA, for which the “PBM E-score” value is 0.0775.

Turning to CTTTAGGA, the “PBM E-score” value worked out at 0.249.

As to AGAGGATC, the “PBM E-score” value was found to be 0.024.

With CCTGGTCG, the “PBM E-score” value is -0.127.

Take AGGGCAGC: the “PBM E-score” value is 0.0608.

In the case of AGACGCGA, the “PBM E-score” value is 0.214.

Regarding CCTGCCTA, the “PBM E-score” value is 0.00507.

AGTAACCG: the “PBM E-score” value was 0.184.

For the sequence TAAATACA, the “PBM E-score” value worked out at 0.161.

As for TGCACCCA, the “PBM E-score” value was 0.151.

For the sequence CTATCGCC, the “PBM E-score” value amounted to -0.00847.

Take CGTTCCAC: the “PBM E-score” value was determined as 0.0103.

As to GCGTCCCA, the “PBM E-score” value stood at 0.282.

For the sequence AAGGGAAC, the “PBM E-score” value was 0.0126.

Regarding TCCCACGA, the “PBM E-score” value was 0.244.

For the sequence CCATCCAC, the “PBM E-score” value was determined as -0.0219.

On to GGACGCTA, for which the “PBM E-score” value turned out to be 0.363.

For GGCTATGA, the “PBM E-score” value is -0.188.

With ACCTGTAC, the “PBM E-score” value is 0.0266.

With GTTTATAA, the “PBM E-score” value is 0.129.

In the case of AGACGCCC, the “PBM E-score” value worked out at 0.259.

Take AGAAAGGA: the “PBM E-score” value worked out at -0.143.

Take GGTATTCA: the “PBM E-score” value amounted to 0.0919.

Take CGGCACCG: the “PBM E-score” value is 0.143.

For the sequence AACCATCG, the “PBM E-score” value is -0.148.

For TATAGGAA, the “PBM E-score” value turned out to be 0.318.

For ATACGTAA, the “PBM E-score” value came to 0.053.

As for AAAAGAAC, the “PBM E-score” value was -0.0325.

Consider AAGGCTGC, for which the “PBM E-score” value was 0.302.

Take GCGGTTCC: the “PBM E-score” value worked out at 0.314.

As for AGTGGACA, the “PBM E-score” value is -0.0203.

Regarding GCTTCTCC, the “PBM E-score” value is 0.27.

AGCATTCG: the “PBM E-score” value was determined as -0.235.

With ACAGCTCA, the “PBM E-score” value is -0.146.

With CAACGCTG, the “PBM E-score” value amounted to -0.0977.

AAAACCGT: the “PBM E-score” value was determined as 0.0768.

As for CGGACACC, the “PBM E-score” value worked out at 0.0465.

Regarding GCCTCCAC, the “PBM E-score” value was found to be -0.0325.

For ACTGGATC, the “PBM E-score” value was determined as 0.316.

For the sequence CGCCCCGA, the “PBM E-score” value is -0.0435.

Consider GCTGCCAA, for which the “PBM E-score” value was determined as 0.31.

ATGGAATG: the “PBM E-score” value was determined as -0.00503.

As to CAGCATCA, the “PBM E-score” value came out at -0.00923.

As to ACCCACTC, the “PBM E-score” value was 0.0683.

For the sequence ATGTCCCG, the “PBM E-score” value was -0.183.

Take CAGCTGTC: the “PBM E-score” value was -0.0336.

On to CAGATAGG, for which the “PBM E-score” value amounted to 0.0828.

In the case of ATTAAAAA, the “PBM E-score” value worked out at 0.332.

GAAGCCAC: the “PBM E-score” value was found to be 0.417.

On to CCGCAACC, for which the “PBM E-score” value was 0.316.

As to AACACCGT, the “PBM E-score” value was -0.132.

For the sequence ACAGCTTC, the “PBM E-score” value is 0.345.

As for ATTGGATC, the “PBM E-score” value is 0.193.

On to GGACAACA, for which the “PBM E-score” value came out at -0.253.

In the case of AATGAGTA, the “PBM E-score” value is 0.143.

For GGTGGGAA, the “PBM E-score” value stood at 0.0991.
